The source of these data is PubChem BioAssay (Tox21).

“And” between values parts separate entries of the source, which are not always exact repeats. Equal values may be shown once. A number with no mark means an inactive call. Where a call stands in place of a potency, no number is given. The source made the active and inactive calls. Calls come from the whole dose curve.
Potency is the fitted concentration of half-maximal effect.

Sequence of Estrogen receptor (Homo sapiens) (P03372 whole entry, looked up): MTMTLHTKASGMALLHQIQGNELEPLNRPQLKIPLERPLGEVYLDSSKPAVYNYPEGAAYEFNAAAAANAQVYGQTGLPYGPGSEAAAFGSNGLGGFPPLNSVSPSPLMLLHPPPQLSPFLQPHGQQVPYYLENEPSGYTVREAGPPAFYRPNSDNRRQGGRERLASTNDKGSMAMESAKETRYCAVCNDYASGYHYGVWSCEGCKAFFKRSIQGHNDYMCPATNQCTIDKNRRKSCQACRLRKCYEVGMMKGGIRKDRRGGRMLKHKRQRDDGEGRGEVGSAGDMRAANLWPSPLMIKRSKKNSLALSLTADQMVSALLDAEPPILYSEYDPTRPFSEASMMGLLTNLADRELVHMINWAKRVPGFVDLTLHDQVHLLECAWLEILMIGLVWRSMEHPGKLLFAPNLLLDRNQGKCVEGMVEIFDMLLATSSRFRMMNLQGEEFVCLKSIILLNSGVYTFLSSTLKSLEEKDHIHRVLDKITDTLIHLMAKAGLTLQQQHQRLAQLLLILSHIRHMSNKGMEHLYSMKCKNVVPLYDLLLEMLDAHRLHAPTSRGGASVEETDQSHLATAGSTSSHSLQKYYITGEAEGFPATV

The target of this test is Estrogen receptor (Homo sapiens) (UniProt P03372). As to the kind of experiment: qHTS assay to identify small molecule agonists of the estrogen receptor alpha (ER-alpha) signaling pathway in the presence of an antagonist (AID 1259383). For activation: top concentration of the series differs between compounds. Note: nearly all actives have a fitted effect of over 15% in size. To be noted: VM7Luc4E2 cells, ERE-luciferase, +ICI-182,780, 22 h; series mostly up to 92.4 µM. From the text:
National Center for Advancing Translational Sciences [NCATS] NIH Chemical Genomics Center [NCGC] U.S. Environmental Protection Agency [EPA] National Institutes of Environmental Health Sciences [NIEHS] National Toxicology Program [NTP] Assay overview: Estrogen receptor (ER), a member of nuclear hormone receptor plays an important role in development, metabolic homeostasis and reproduction. Two subtypes of ER, ER-alpha and ER-beta, have similar expression patterns with some uniqueness in both types. Endocrine disrupting chemicals (EDCs) and their interactions with steroid hormone receptors like ER causes disruption of normal endocrine function. Therefore, it is important to understand the effect of environmental chemicals in ER signaling pathway. For identifying ER agonists, VM7Luc4E2 cell line has been used in the current assay. VM7Luc4E2 cell line (provided by Denison MS, University of California) endogenously expresses full-length ER-alpha and is stably transfected with a plasmid containing four estrogen responsive elements (ERE) upstream of a luciferase reporter gene. This current screening for measuring luciferase reporter gene activity using VM7Luc4E2 cells against Tox21 10K library collection is a confirmation study on agonist mode screening in presence of ER-antagonist (ICI-182,780) at 10.0nM final concentration.
Assay Protocol Summary: VM7Luc4E2 cells were cultured in phenol red free assay medium containing 10% charcoal stripped FBS for 5 days prior to the assay. The cells were dispensed at 4,000 cells in 4uL of assay medium per well into white wall/solid-bottom 1536-well plates (Corning Life Sciences, Corning, NY) using a Multidrop Combi (Thermo Fisher Scientific Inc., Waltham, MA) dispenser. After the assay plates were incubated at 37C and 5% CO2 for 24hr, 1uL of 10.0nM (final concentration) ICI-182,780 or assay buffer was added using two separate tips of Flying Reagent Dispenser (FRD, Aurora Discovery, San Diego, CA). Then 23nL of compounds dissolved in DMSO at 15 concentrations and positive controls or DMSO only was transferred to the assay plates by a Pintool station (Wako, San Diego, CA). The assay plates were incubated at 37C and 5% CO2 for 22hr. For luciferase read, 4uL/well ONE-Glo reagent (Promega Corporation, Madison, WI) was added to each well using FRD and after 30min incubation at room temperature, luminescence signal was measured on ViewLux plate reader (PerkinElmer, Shelton, CT).
With `Cc1ccc(O)c(O)c1`, the Potency result is “inactive”.

With `S=c1nccc[nH]1`, the Potency result is “inactive”. Consider `CC1(C)CCC[C@]2(C)[C@H]3CC(=O)O[C@]3(C)CC[C@@H]12`, for which the Potency result was “inactive”.

On to `CC(C)(C)c1ccc(C(O)CCCN2CCC(C(O)(c3ccccc3)c3ccccc3)CC2)cc1` (stereo not given), for which the Potency entry is “inactive”. As to `Cc1cc(=O)oc2cc(O)cc(O)c12`, the Potency entry is “inactive”.

Consider `CC(C)(C)NSc1nc2ccccc2s1`, for which the Potency result is “inactive”. On to `c1ccc(C(O[C@@H]2CCCN(CCc3ccc4c(c3)OCO4)C2)c2ccccc2)cc1`, for which the Potency entry was “inactive”. Take `O=S(=O)(O)c1ccc(N=Nc2c(O)ccc3ccccc23)cc1`: the Potency entry was “inactive”. Turning to `CC1(C)CC(O)CC(C)(C)N1`, the Potency entry was “inactive”. On the same count and under the same terms, the value for `O=C(O)c1cc(=O)c2ccccc2o1` was “inactive”. Turning to `C=Cc1ccccc1C=C`, the Potency entry was “inactive”. `C#CC1(O)CC[C@H]2[C@@H]3CCC4=CCCC[C@@H]4[C@H]3CC[C@@]21C` (stereo not given in full): the Potency is 611 nM (active) and 473 nM (active). On the same count and under the same terms, the value for `O=C(Nc1ccc2c(O)c(N=Nc3ccc(N=Nc4ccc(S(=O)(=O)O)cc4)cc3)c(S(=O)(=O)O)cc2c1)c1ccccc1` was “inactive”. On to `CCCCCCCC/C=C\CCCCCCCCN`, for which the Potency entry is “inactive”. For the compound `Fc1ccc(C(c2ccc(F)cc2)N2CCNCC2)cc1`, the Potency entry is “inactive”. In the case of `CC(C)CCOC(=O)/C=C/c1ccccc1`, the Potency entry was “inactive”.

Regarding `CCCCN(CCCC)CC(O)c1cc(Cl)cc2c1-c1ccc(Cl)cc1/C2=C/c1ccc(Cl)cc1` (stereo not given), the Potency result was “inactive”. For `CCCCNS(=O)(=O)c1ccc(C)cc1`, the Potency result is “inactive”. On the same count and under the same terms, the value for `CN1CCCCC1CCN1c2ccccc2Sc2ccc(S(C)=O)cc21` (stereo not given) was “inactive”; that for `CCCC[P+](C)(CCCC)CCCC` was “inactive”.

As to `[Cl][Pt-2]([Cl])([Cl])[Cl]`, the Potency entry is “inactive”. Turning to `O=C(O)O`, the activation was 10.5% [at 8.39 µM]. Take `Cc1cc(C(C)(C)C)cc(C)c1CC1=NCCN1`: the Potency entry was “inactive”. On to `COc1cc(C)ccc1O`, for which the Potency entry is “inactive”. For `Nc1nc2c(ncn2COCCO)c(=O)[nH]1`, the Potency result is “inactive”. For `CC(=O)OCC=C(C)C`, the Potency result was “inactive”. In the case of `O=C(O)Cc1ccc2c(c1)C(=O)c1ccccc1CO2`, the Potency entry was “inactive”.

In the case of `Cc1ccc(C(C)C)cc2c(C)ccc1-2`, the Potency entry was “inactive”. Regarding `CC(C)NC[C@@H](O)COc1ccc(CC(N)=O)cc1`, the Potency result was “inactive”. With `CCCCCCCCCCCCCC[N+](C)(C)C`, the Potency entry is “inactive”. The same measure, in the same setting: then `CCOC(=O)NNc1ccc(N(CC)CC(C)O)nn1` (stereo not given), with “inactive”; and `Cc1c(C)c2c(c(C)c1O)CC[C@@](C)(CCC[C@H](C)CCC[C@H](C)CCCC(C)C)O2`, with “inactive”. For `O=C1CCc2cc(OCCCCc3nnnn3C3CCCCC3)ccc2N1`, the Potency entry was “inactive”. The same measure, in the same setting: then `CCCCCC(C)OC(=O)COc1ccc(Cl)c2cccnc12` (stereo not given), with “inactive”; and `Cc1cccc(C)c1NC(=O)c1ccc(N)cc1`, with “inactive”; and `Clc1nnc(Cl)c2ccccc12`, with “inactive”.

As to `O=[N+]([O-])c1cccc(C(F)(F)F)c1`, the Potency result was “inactive”. For `COC(=O)c1ccccc1C`, the Potency entry was “inactive”.

`CCc1ccc(Br)cc1`: the Potency result was “inactive”.

For the compound `OCCN1CCN(CCCN2c3ccccc3Sc3ccc(C(F)(F)F)cc32)CC1`, the Potency entry is “inactive”.
